In PubChem BioAssay (EPA / NIEHS) one finds outcome and AC50 data, which are given here for 35 compounds.

The AC50 is the concentration at which the activity in the assay is half-maximal.

Several values for one entry are separate records, joined by “and”; a condition that tells them apart may be missing. Identical values can stand only once. Some compounds were tested as several samples or in several runs, with calls that do not always agree. Activity calls are given as the source filed them. How the source made its calls: active means hit-call score of the fitted dose curve at least 0.9, where 1 is the maximum; inactive means score below 0.9.

The experiment deals with Aryl hydrocarbon receptor (Homo sapiens) (UniProt P35869). The experiment in a line: ATG_Ahr_CIS: Attagene CIS-FACTORIAL HepG2 Assay for human Aryl Hydrocarbon Receptor (Ahr) (AID 2282930). Conditions: HepG2 AhR cis-factorial reporter transcription; actives raise or lower the signal. As to the method: ATG_CIS is a cell-based, multiplexed-readout assay that uses HepG2, a human liver cell line, with measurements taken at 24 hours after chemical dosing in a 24-well plate.ATG_Ahr_CIS is one of 52 assay component(s) measured or calculated from the ATG_CIS assay. It is designed to make measurements of mRNA induction, a form of inducible reporter, as detected with fluorescence intensity signals by Reverse transcription polymerase chain reaction (RT-PCR) and Capillary electrophoresis technology.Data from the assay component ATG_Ahr_CIS was analyzed into 1 assay endpoint. This assay endpoint, ATG_Ahr_CIS, was analyzed with bidirectional fitting relative to DMSO as the negative control and baseline of activity. Using a type of inducible reporter, measures of mRNA for gain or loss-of-signal activity can be used to understand the reporter gene at the transcription factor-level as they relate to the gene AHR. Furthermore, this assay endpoint can be referred to as a primary readout, because this assay has produced multiple assay endpoints where this one serves a reporter gene function. To generalize the intended target to other relatable targets, this assay endpoint is annotated to the dna binding intended target family, where the subfamily is basic helix-loop-helix protein.
Chain of Aryl hydrocarbon receptor (Homo sapiens) (P35869 whole entry, looked up): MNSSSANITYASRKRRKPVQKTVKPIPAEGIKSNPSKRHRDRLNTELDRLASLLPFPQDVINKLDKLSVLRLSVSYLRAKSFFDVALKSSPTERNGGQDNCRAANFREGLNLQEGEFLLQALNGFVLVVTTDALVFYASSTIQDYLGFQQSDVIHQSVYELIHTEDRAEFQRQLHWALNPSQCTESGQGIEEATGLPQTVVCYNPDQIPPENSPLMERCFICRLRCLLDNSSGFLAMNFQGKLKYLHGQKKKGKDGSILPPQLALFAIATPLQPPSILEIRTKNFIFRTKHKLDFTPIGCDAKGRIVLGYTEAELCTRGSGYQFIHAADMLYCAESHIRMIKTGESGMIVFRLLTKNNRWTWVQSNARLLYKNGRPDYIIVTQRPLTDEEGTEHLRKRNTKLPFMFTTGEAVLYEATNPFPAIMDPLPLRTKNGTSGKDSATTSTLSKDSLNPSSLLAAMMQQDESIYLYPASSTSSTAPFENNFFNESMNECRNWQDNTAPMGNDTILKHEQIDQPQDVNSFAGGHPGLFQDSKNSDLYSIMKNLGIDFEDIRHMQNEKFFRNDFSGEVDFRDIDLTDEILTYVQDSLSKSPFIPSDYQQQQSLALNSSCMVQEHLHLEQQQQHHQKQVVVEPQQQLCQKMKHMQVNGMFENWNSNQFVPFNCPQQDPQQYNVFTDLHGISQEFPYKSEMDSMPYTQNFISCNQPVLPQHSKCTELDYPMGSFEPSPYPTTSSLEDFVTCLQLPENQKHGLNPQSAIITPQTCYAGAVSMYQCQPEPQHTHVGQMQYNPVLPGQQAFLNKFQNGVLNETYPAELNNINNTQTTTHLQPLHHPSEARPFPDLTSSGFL
Human liver HepG2 cells are transiently transfected with multiple reporter transcription units (MRTUs) in 6-well plates using FuGene 6 reagent (Roche; 3 ml FuGene/1 mg DNA). The MRTU constructs are regulated by a cis-regulating element (promoter). […] A major difference between the CIS and TRANS system is that in CIS activities of endogenous TFs are measured, whereas the TRANS assay evaluates changes in activities of exogenous, chimeric NR-Gal4 proteins. […] At the end of 24 hour incubation, total RNA was isolated using TriZol reagent (Invitrogen). The isolated RNA is then reverse-transcribed using oligo(dT) primer and Mo-MLV reverse transcriptase (Invitrogen) with DNAse I (Ambion) treatment for 30 min. The one-tenth of the produced cDNA was amplified by PCR using Taq DNA polymerase (Invitrogen) and two reporter sequence-specific primers. The PCR products were fluorescently labeled by primer extension with 6-arboxyfluorescein (6-FAM) 5'-labeled reporter sequence-specific primer (2 min at 95 C, 20 s at 68 C and 10 min at 72 C) and these products were digested with 5U of HpaI (New England Biolabs) for 2h at 37 C. […] The raw capillary electrophoresis data was processed using Attagraph software (Attagene).
`C#CCOC(=O)[C@@H](C)Oc1ccc(Oc2ncc(Cl)cc2F)cc1`: the compound was called inactive.

As to `Cc1nn(C)c(Oc2ccccc2)c1C=NOCc1ccc(C(=O)OC(C)(C)C)cc1`, the compound was classed as inactive.

Regarding `C#C[C@]1(O)CC[C@H]2[C@@H]3CCC4=CC(=O)CC[C@@H]4[C@H]3CC[C@@]21CC`, the outcome was inactive.

Take `COC(=O)c1ccc(CNS(C)(=O)=O)cc1S(=O)(=O)NC(=O)Nc1nc(OC)cc(OC)n1`: the outcome was inactive.

`CC(=O)S[C@@H]1CC2=CC(=O)CC[C@]2(C)[C@H]2CC[C@@]3(C)[C@@H](CC[C@@]34CCC(=O)O4)[C@H]12`: the outcome was inactive.

As for `COC(=O)c1ccccc1S(=O)(=O)NC(=O)Nc1nc(OC(F)F)cc(OC(F)F)n1`, the outcome was inactive.

Take `COC(=O)c1ccccc1C(=O)O`: the outcome was inactive.

With `CCC(O)=C1C(=O)CC(C(=O)O)CC1=O` (stereo not given), the result was inactive.

Take `COC(=O)CSc1cc(N=c2sc(=O)n3n2CCCC3)c(F)cc1Cl`: the call was inactive.

In the case of `COc1c(Cl)ccc(Cl)c1C(=O)O`, the compound was called inactive.

For `S=C(S)NCCNC(=S)S.[Mn+2].[S-]C([S-])=NCCN=C([S-])[S-].[Zn+2]`, the call was inactive and the AC50 was 20.7 µM (active) [middle of 4 runs].

As for `CCOC(=O)C(C)Oc1ccc(Oc2cnc3cc(Cl)ccc3n2)cc1` (stereo not given), the result was inactive.

Take `CSC(=O)c1cccc2nnsc12`: the compound was called inactive.

For `CC(C)CCCCCCc1ccc(O)cc1`, the AC50 is 21 µM (active) and the call was inactive.

With `CC(C)(c1ccc(O)cc1)c1ccc(O)cc1`, the AC50 is 26.9 µM (active) and 49.5 µM (active) and 23.6 µM (active); the outcome was inactive.

Take `CCCCOCCOCCOCc1cc2c(cc1CCC)OCO2`: the call was inactive.

Consider `CCSC(=O)N(CC(C)C)CC(C)C`, for which the call was inactive.

In the case of `CCCCOC(=O)[C@@H](C)Oc1ccc(Oc2ccc(C(F)(F)F)cn2)cc1`, the compound was classed as inactive.

In the case of `COCCO`, the call was inactive.

Consider `O=C(O)C1(C(=O)Nc2ccc(Cl)cc2Cl)CC1`, for which the call was inactive.

In the case of `N#CSCSc1nc2ccccc2s1`, the result was inactive.

On to `O=C(c1ccccc1)C1CCCCC1`, for which the AC50 is 17.2 µM (active) and the outcome was inactive.

With `c1ccc(Nc2ccccc2)cc1`, the call was inactive.

`COC(=O)c1c(Cl)nn(C)c1S(=O)(=O)NC(=O)Nc1nc(OC)cc(OC)n1`: the call was inactive.

`CC(=O)[C@H]1CC[C@H]2[C@@H]3CCC4=CC(=O)CC[C@]4(C)[C@H]3CC[C@]12C`: the AC50 was 100 µM (active) and the result was inactive.

Turning to `OB(O)O`, the compound was called inactive.

As for `COc1nc(C)nc(NC(=O)NS(=O)(=O)c2ccccc2OCCCl)n1`, the outcome was inactive.

For `CCCN(CCC)C(=O)SCC`, the compound was called inactive.

`CCN(CC)C(=O)c1cccc(C)c1`: the compound was called inactive.

Consider `CCC(C)OC(=O)N1CCCCC1CCO` (stereo not given), for which the outcome was inactive.

`CCOC(=O)C(C)Oc1ccc(Oc2nc3ccc(Cl)cc3o2)cc1` (stereo not given): the compound was called inactive.

Turning to `CCCOC(=O)c1ccc(C(=O)OCCC)nc1`, the result was inactive.

Consider `CCN(Cc1c(F)cccc1Cl)c1c([N+](=O)[O-])cc(C(F)(F)F)cc1[N+](=O)[O-]`, for which the result was inactive.

For `CCOC(=O)[C@H](C)Oc1ccc(Oc2nc3ccc(Cl)cc3o2)cc1`, the result was inactive.

Consider `CCCOC(=O)NCCCN(C)C`, for which the result was inactive.
